The target of test [1] is CCAAT/enhancer-binding protein beta (Homo sapiens) (UniProt P17676). In words: ATG_C_EBP_CIS: Attagene CIS-FACTORIAL HepG2 Assay for human CCAAT/Enhancer Binding Protein (C/EBP) beta (AID 2282927). The following applies: HepG2 Attagene cis-factorial transcription factor reporter; actives raise or lower the signal. The essentials:
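Endogenous transcription factor activity in human liver HepG2 cells is inferred from induction of a CEBPB-linked reporter mRNA. Exposure lasts 24 h; activity is fitted in both directions relative to DMSO.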

A short description of test [2]: ATG_CMV_CIS: Attagene CIS-FACTORIAL HepG2 Assay for human CMV (Internal Marker) (AID 2282928).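 Also: endpoint acts as a background internal control marker rather than a target.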 Conditions: HepG2 CMV promoter reporter, transcription factor profiling; actives raise or lower the signal. The essentials: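 Fluorescence intensity of RT-PCR-derived reporter fragments, resolved by capillary electrophoresis, gives the signal. HepG2 liver cells bearing transfected cis-element reporters were treated 24 h; activity in either direction was fit relative to DMSO-treated controls.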

Test [3] can be described thus: ATG_BRE_CIS: Attagene CIS-FACTORIAL HepG2 Assay for human Bone Morphogenetic Protein (BMP) Response Element (BRE) (AID 2282933). Conditions: HepG2 BMP response element reporter, Attagene transcription factor profiling; actives raise or lower the signal. The essentials: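 Read-out: reporter mRNA induction quantified by RT-PCR and capillary electrophoresis after 24 h chemical exposure of transfected HepG2 cells. Endogenous factor activity on the BMP response element; gain or loss fitted against DMSO baseline.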

Test [4] in a line: ATG_E_Box_CIS: Attagene CIS-FACTORIAL HepG2 Assay for human Enhancer Box (E-box) (AID 2282936). The following applies: HepG2 E-box cis-reporter transcription, actives raise or lower the signal. The essentials: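 E-box-driven reporter transcripts measured in transiently transfected HepG2 after 24 h exposure: RNA reverse-transcribed, PCR-amplified, fluorescently labelled, digested and resolved by capillary electrophoresis. Gain or loss relative to DMSO.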

Test [5] can be described thus: ATG_M_19_CIS: Attagene CIS-FACTORIAL HepG2 Assay for M19 Transcription Factor (Internal Marker) (AID 2282939). The following applies: HepG2 Attagene CIS-FACTORIAL M19 internal marker reporter; actives raise or lower the signal. In outline:
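Readout: fluorescent reporter-transcript fragments by capillary electrophoresis after RT-PCR. Human HepG2 liver cells carried transfected MRTU constructs reporting endogenous transcription-factor activity; exposure 24 h. Gain or loss of signal fitted relative to DMSO.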

Test [6] can be described thus: ATG_GATA_CIS: Attagene CIS-FACTORIAL HepG2 Assay for human GATA Binding Protein (AID 2282944). The following applies: HepG2 GATA cis-element reporter, Attagene multiplex mRNA; actives raise or lower the signal. In outline: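 Read-out: fluorescent reporter mRNA fragments resolved by capillary electrophoresis after RT-PCR. Human liver HepG2 cells carried transiently transfected cis-regulated reporter constructs; chemicals incubated 24 h; gain or loss of signal fitted relative to DMSO.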

The nature of test [7]: ATG_ISRE_CIS: Attagene CIS-FACTORIAL HepG2 Assay for human Interferon Regulatory Factor 1 (IRF1) binding to an Interferon-Stimulated Response Element (ISRE) (AID 2282948). The following applies: HepG2 ISRE cis-reporter (Attagene), mRNA transcription readout; actives raise or lower the signal. The essentials:
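Signal reflects induction or loss of ISRE-linked reporter mRNA in transiently transfected HepG2 cells after a 24 h treatment, detected by fluorescent RT-PCR fragments on capillary electrophoresis and normalised to DMSO.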

A short description of test [8]: ATG_M_32_CIS: Attagene CIS-FACTORIAL HepG2 Assay for M32 Transcription Factor (Internal Marker) (AID 2282949).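 Also: background control marker of the multiplexed CIS panel rather than a real target.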 Conditions: HepG2 Attagene cis-factorial M32 reporter, mRNA; actives raise or lower the signal. The essentials: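 HepG2 transfectants (cis-regulated reporter transcription units) dosed 24 h. Reporter mRNA by RT-PCR plus CE, analysed as gain or loss relative to DMSO.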

A short description of test [9]: ATG_M_06_CIS: Attagene CIS-FACTORIAL HepG2 Assay for M06 Transcription Factor (Internal Marker) (AID 2282950). Conditions: HepG2 Attagene CIS-FACTORIAL M06 internal marker reporter; actives raise or lower the signal. In outline:
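Terse: HepG2, transient MRTU transfection (FuGene 6), 24 h dosing; total RNA, oligo(dT) RT, PCR, FAM label, HpaI cut, capillary electrophoresis; bidirectional fit vs DMSO baseline; background-control endpoint.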

Test [10] is described as follows: ATG_MRE_CIS: Attagene CIS-FACTORIAL HepG2 Assay for human Metal Responsive Element (MRE) (AID 2282954). Conditions: HepG2 MRE cis-reporter transcription, Attagene multiplex; actives raise or lower the signal. The essentials: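 Endogenous MRE-dependent transcription read as reporter mRNA in transiently transfected human HepG2 cells at 24 h. RNA reverse-transcribed, PCR-amplified, labelled and resolved by capillary electrophoresis; gain or loss relative to DMSO.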

Test [11] concerns the target Paired box protein Pax-6 (Homo sapiens) (UniProt P26367). In words: ATG_Pax6_CIS: Attagene CIS-FACTORIAL HepG2 Assay for human Paired Box 6 (PAX6) (AID 2282956). The following applies: HepG2 CIS-FACTORIAL PAX6 reporter transcription, RNA readout; actives raise or lower the signal. The essentials: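 Values derive from bidirectional curve fitting of reporter mRNA signal relative to DMSO. HepG2 cells bearing transfected cis-regulated MRTUs were exposed for 24 h; transcripts were read by RT-PCR and capillary electrophoresis.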

Test [12] is described as follows: ATG_PXRE_CIS: Attagene CIS-FACTORIAL HepG2 Assay for human Pregnane X Receptor Element (PXRE) (AID 2282957). Conditions: HepG2 Attagene CIS-FACTORIAL PXRE reporter, mRNA; actives raise or lower the signal. The essentials: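 Read-out: fluorescence of reporter-specific RT-PCR products resolved by capillary electrophoresis, fitted bidirectionally relative to DMSO. Human HepG2 liver cells carried transfected cis-promoter reporter units and were exposed to chemicals for 24 h.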

The nature of test [13]: TOX21_p53_BLA_p2_viability: Viability Assessment in the Tox21 HCT-116 p53 Agonism Beta-lactamase Assay, Phase 2 (AID 2283591; active = hit-call score of the fitted dose curve at least 0.9, where 1 is the maximum;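 also: actives lower the ATP signal meaning cytotoxicity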). The essentials:
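Cytotoxicity readout: CellTiter-Glo ATP luminescence, 30 min at room temperature, after the beta-lactamase read. Cells were HCT116 exposed 16 h at 37C to compounds pin-transferred at 217-fold dilution from DMSO stocks.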

For test [14], the target named is Cellular tumor antigen p53 (Homo sapiens) (UniProt P04637). Kind of test: TOX21_p53_BLA_p2_ratio: Tox21 HCT-116 p53 Agonism Beta-lactamase Assay, Ratio, Phase 2 (AID 2283592; active = hit-call score of the fitted dose curve at least 0.9, where 1 is the maximum). In outline: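 Readout: blue/green (460/530 nm) FRET emission ratio after 2 h CCF4-AM loading at room temperature, excitation 405 nm. HCT116 p53 bla cells, 16 h compound exposure at 37C, 5% CO2; agonist direction fitted against DMSO baseline.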
Sequence of Cellular tumor antigen p53 (Homo sapiens) (P04637 whole entry, looked up): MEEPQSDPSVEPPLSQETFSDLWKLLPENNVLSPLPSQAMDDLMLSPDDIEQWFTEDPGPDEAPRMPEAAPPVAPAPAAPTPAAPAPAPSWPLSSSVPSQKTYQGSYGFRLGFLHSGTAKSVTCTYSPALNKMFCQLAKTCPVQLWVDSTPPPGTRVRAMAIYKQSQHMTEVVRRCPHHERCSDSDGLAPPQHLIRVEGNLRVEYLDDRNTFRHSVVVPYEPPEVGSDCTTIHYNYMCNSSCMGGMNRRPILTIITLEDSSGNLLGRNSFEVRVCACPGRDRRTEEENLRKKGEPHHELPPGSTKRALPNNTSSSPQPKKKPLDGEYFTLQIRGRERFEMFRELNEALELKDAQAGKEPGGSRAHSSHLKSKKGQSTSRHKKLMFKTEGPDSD

The nature of test [15]: TOX21_p53_BLA_p3_viability: Viability Assessment in the Tox21 HCT-116 p53 Agonism Beta-lactamase Assay, Phase 3 (AID 2283593; active = hit-call score of the fitted dose curve at least 0.9, where 1 is the maximum;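 also: cells exposed to compound for 16 h before reading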). The essentials: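 Cellular ATP was quantified by CellTiter-Glo luminescence, read after 30 min at room temperature. Beforehand, HCT116 cells (4000/well) received compound 5 h post-seeding, 217-fold diluted from DMSO, then incubated 16 h at 37C.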

Test [16] has as its target Cellular tumor antigen p53 (Homo sapiens) (UniProt P04637). Kind of test: TOX21_p53_BLA_p3_ratio: Tox21 HCT-116 p53 Agonism Beta-lactamase Assay, Ratio, Phase 3 (AID 2283596; active = hit-call score of the fitted dose curve at least 0.9, where 1 is the maximum). In outline:
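Cells were seeded at 4000/well, rested 5 h at 37C, then dosed with DMSO compound solutions (217-fold dilution) for 16 h. CCF4-AM substrate was loaded for 2 h at room temperature, and the 460/530 nm emission ratio was fitted for gain of signal versus DMSO.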

Test [17] is described as follows: TOX21_p53_BLA_p4_viability: Viability Assessment in the Tox21 HCT-116 p53 Agonism Beta-lactamase Assay, Phase 4 (AID 2283597; active = hit-call score of the fitted dose curve at least 0.9, where 1 is the maximum;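 also: hits lower the luminescence signal meaning cytotoxicity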). The essentials:
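ATP content by CellTiter-Glo luminescence, 30 min RT, read after the beta-lactamase ratio step. Cells: HCT116, 4000/well, compound added after 5 h, exposure 16 h at 37C. Signal loss = reduced viability.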

Test [18] has as its target Cellular tumor antigen p53 (Homo sapiens) (UniProt P04637). Kind of test: TOX21_p53_BLA_p5_ratio: Tox21 HCT-116 p53 Agonism Beta-lactamase Assay, Ratio, Phase 5 (AID 2283599; active = hit-call score of the fitted dose curve at least 0.9, where 1 is the maximum). In outline:
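Beta-lactamase reporter ratio (blue 460 nm over green 530 nm, 405 nm excitation) after 2 h CCF4-AM loading, in HCT-116 cells exposed 16 h at 37 C to compounds pinned at 217-fold dilution. Increases relative to DMSO baseline scored.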

Test [19] in a line: TOX21_p53_BLA_p5_viability: Viability Assessment in the Tox21 HCT-116 p53 Agonism Beta-lactamase Assay, Phase 5 (AID 2283600; active = hit-call score of the fitted dose curve at least 0.9, where 1 is the maximum). The essentials:
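ATP luminescence (CellTiter-Glo, 30 min, RT) served as the viability read-out, with loss of signal indicating cytotoxicity. Compounds in DMSO were pinned at a 217-fold dilution onto 4000 cells/well and incubated 16 h, 37C.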

Test [20] has as its target Cellular tumor antigen p53 (Homo sapiens) (UniProt P04637). In words: TOX21_p53_BLA_p4_ratio: Tox21 HCT-116 p53 Agonism Beta-lactamase Assay, Ratio, Phase 4 (AID 2283601; active = hit-call score of the fitted dose curve at least 0.9, where 1 is the maximum). In outline:
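Signal is the blue/green (460nm/530nm) ratio of cleaved versus uncleaved CCF4-AM substrate, read after 2 h substrate loading. Cells were HCT116 carrying the p53-responsive beta-lactamase reporter, dosed 16 h at 37C, 5% CO2; CellTiter-Glo measured in parallel.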

Data on 7 compounds can be found in PubChem BioAssay (EPA / NIEHS).

Results filed as inconclusive are left out. Activity calls are given as the source filed them. The calls were made as follows, unless noted: active = hit-call score of the fitted dose curve at least 0.9, where 1 is the maximum; inactive = score below 0.9.

Sequence of Paired box protein Pax-6 (Homo sapiens) (P26367 whole entry, looked up): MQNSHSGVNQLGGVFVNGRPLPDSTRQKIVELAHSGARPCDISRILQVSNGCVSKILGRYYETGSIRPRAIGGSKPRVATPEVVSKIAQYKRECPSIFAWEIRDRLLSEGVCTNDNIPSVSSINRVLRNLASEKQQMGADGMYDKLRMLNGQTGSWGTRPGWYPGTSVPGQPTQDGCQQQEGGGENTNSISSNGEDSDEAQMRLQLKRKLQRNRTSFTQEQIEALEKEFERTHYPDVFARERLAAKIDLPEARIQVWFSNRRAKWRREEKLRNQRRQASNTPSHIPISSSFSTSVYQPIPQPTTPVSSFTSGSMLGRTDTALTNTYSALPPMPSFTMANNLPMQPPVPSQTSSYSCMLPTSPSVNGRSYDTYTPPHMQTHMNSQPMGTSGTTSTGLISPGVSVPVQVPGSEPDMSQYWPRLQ
Sequence of CCAAT/enhancer-binding protein beta (Homo sapiens) (P17676 whole entry, looked up): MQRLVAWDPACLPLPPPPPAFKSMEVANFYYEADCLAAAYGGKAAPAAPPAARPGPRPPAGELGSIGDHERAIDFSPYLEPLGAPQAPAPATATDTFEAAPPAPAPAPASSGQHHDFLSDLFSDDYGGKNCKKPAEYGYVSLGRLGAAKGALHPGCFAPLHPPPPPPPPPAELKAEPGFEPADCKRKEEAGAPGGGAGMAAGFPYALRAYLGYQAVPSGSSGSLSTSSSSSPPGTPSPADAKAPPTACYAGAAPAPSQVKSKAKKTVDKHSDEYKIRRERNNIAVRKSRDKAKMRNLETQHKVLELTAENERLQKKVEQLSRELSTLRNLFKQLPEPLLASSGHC

Usually AC50 stands for the concentration giving half of the maximal activity seen. Consider `O=C(C1CCCCC1)N1CC(=O)N2CCc3ccccc3C2C1` (stereo not drawn), for which the outcome in test [1], in test [2], in test [3], in [4], in test [5] and in test [6] was inactive. Further, the outcome in [7], in test [8], in test [9], in test [10] and in test [11] was inactive. Further, the AC50 in [12] is 7.1 µM (active).
For the compound `COc1c2occc2cc2ccc(=O)oc12`, the figures for the AC50 in test [1], in test [2] and in test [12] were 63.8 µM (active), 59.2 µM (active) and 27.3 µM (active), respectively. Also, the call in test [3], in test [4], in test [5], in [6], in test [7] and in test [8] was inactive. The outcome in [9], in [10], in test [11], in test [13], in test [14] and in test [15] was inactive. Also, the outcome in [16], in [17], in test [18], in test [19] and in [20] was inactive.
As to `CC(=O)OC(C)(C)Cc1ccccc1`, the outcome in [1], in test [2], in test [3], in test [4], in test [5] and in test [6] was inactive. Further, the compound was called inactive in test [7], in [8], in test [9], in test [10], in test [11] and in test [12]. In addition, the compound was called inactive in test [13], in [14], in test [15], in test [16], in [19] and in [20].
As to `CC(C)(C)C(=O)C(=O)O`, the outcome in test [14], in test [18], in [19] and in [20] was inactive.
As to `CCCCC(CC)COC(=O)C=Cc1ccc(OC)cc1` (stereo not drawn), the compound was called inactive in test [13], in test [14], in test [15], in test [16], in [17] and in test [18]. In addition, in [19], the compound was called inactive.
For the compound `OCCc1ccccn1`, the outcome in test [1], in test [2], in test [3], in test [4], in test [5] and in test [6] was inactive. Also, the result in test [7], in test [8], in test [9], in test [10], in test [11] and in test [12] was inactive. For the same compound, the call in [13], in test [14], in [16], in test [19] and in test [20] was inactive.
Turning to `Oc1ccc(Cl)cc1C1CCCC1`, the result in [1], in [2], in test [4], in test [5], in [8] and in test [9] was inactive. For the same compound, the outcome in test [13], in test [14], in test [15], in test [16], in test [18] and in test [19] was inactive. The AC50 in test [3] is 56.6 µM (active); in test [6] it was 33.4 µM (active); in test [7], 57.3 µM (active); in test [10], 53 µM (active); in test [11], 62.4 µM (active); in test [12] it was 7.76 µM (active). For the same compound, the AC50 was 66.6 µM (active) in [17] and 55.6 µM (active) in test [20].
